# Laboratory results published in PubChem BioAssay (Tox21).
# Several values for one entry are separate records, joined by “and”; a condition that tells them apart may be missing. Identical values can stand only once. Results filed as inconclusive are left out. Entries that show only a call come without a potency. Activity calls are given as the source filed them. Unless noted, calls come from the whole dose curve; as a rule, active = well fitted curve in the direction sought with a large enough effect in the repeat runs; inconclusive = weak or mixed curves; inactive = no such curve, though single readings can be large; an effect the other way counts as inactive or inconclusive.
# What was measured:
# [1] = qHTS assay for small molecule agonists of the p53 signaling pathway (AID 651631; calls by dose curve; note: nearly all actives have a fitted effect of over 15% in size; note: potency is the fitted concentration of half-maximal effect)
# In short: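 Beta-lactamase reporter activity under p53 response elements was quantified in HCT-116 cells by FRET fluorescence, following 16 h incubation with test compounds at 37 °C and 2 h substrate development at room temperature.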
# [2] = qHTS assay for small molecules that induce genotoxicity in human embryonic kidney cells expressing luciferase-tagged ATAD5 (AID 651632); note: nearly all actives have a fitted effect of over 15% in size; note: potency is the fitted concentration of half-maximal effect
# In short: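 ATAD5-luc HEK293T, 2,000 cells/well; cpd or DMSO pin-transferred; 16 hr, 37C/5% CO2; Amplite 30 min RT; luminescence.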
# [3] = qHTS assay for small molecule agonists of the p53 signaling pathway - cell viability (AID 651633; calls by dose curve; note: nearly all actives have a fitted effect of over 30% in size; note: potency is the fitted concentration of half-maximal effect)
# In short: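 p53RE-bla cells, seeded at 4,000 per well and rested 5 h at 37 C/5% CO2, received compounds in DMSO for 16 h at 37 C. CellTiter-Glo was then added, and luminescence was read after 30 min at room temperature to gauge cytotoxicity.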
# [4] = qHTS assay for small molecules that induce genotoxicity in human embryonic kidney cells expressing luciferase-tagged ATAD5 - cell viability (AID 651634; calls by dose curve; note: nearly all actives have a fitted effect of over 25% in size; note: potency is the fitted concentration of half-maximal effect)
# In short: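 Fluorescence from CellTiter-Fluor, reporting protease activity within live cells, served as the viability read-out. HEK293T cells carrying luciferase-tagged ATAD5 had been treated with compound for 15.5 hr at 37C.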
# [5] = qHTS assay for small molecule disruptors of the mitochondrial membrane potential - cell viability (AID 720634; calls by dose curve;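 note: human HepG2 liver cancer cells; series mostly up to about 83 µM; nearly all actives have a fitted effect of over 20% in size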)
# In short: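 Cells: HepG2, 2,000/well, attached overnight. Compound 1 hr, 37 C/5% CO2. +m-MPI dye, +CellTiter-Glo 30 min RT. Readout: luminescence (ATP).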
# [6] = qHTS assay for small molecule disruptors of the mitochondrial membrane potential (AID 720635); note: potency is the fitted concentration of half-maximal effect
# In short: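 HepG2 cells (2,000/well) attached overnight at 37C, then took compound for 1 hr at 37C, 5% CO2. Mito-MPS dye was added for 30 min; fluorescence was read at 490/535 nm (monomers) and 540/590 nm (aggregates).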
# [7] = qHTS assay to test for compound auto fluorescence at 590 nm (red) in HepG2 cells (AID 720674)
# In short: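 Intrinsic compound fluorescence in the red window (Ex/Em 540/590 nm) is measured in attached HepG2 cells exposed for 1 hr, DMSO vehicle as baseline, benchmarked to Rose Bengal sodium.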
# [8] = qHTS assay to test for compound auto fluorescence at 535 nm (green) in HepG2 cells (AID 720675)
# [9] = qHTS assay to test for compound auto fluorescence at 460 nm (blue) in HEK293 cells (AID 720678)
# In short: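 Auto fluorescence in the blue band was quantified as triamterene equivalency. HEK293 cells were seeded at 2,000/well, dosed after a 4-5 hr attachment, and kept overnight at 37C before the 405/460 nm reading.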
# [10] = qHTS assay to test for compound auto fluorescence at 590 nm (red) in HEK293 cells (AID 720679)
# In short: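 Autofluorescence equivalency to Rose Bengal sodium, 540/590nm, in HEK293 cells exposed overnight to 23 nL compound per well.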
SMILES,Potency [1],Potency [2],Potency [3],Potency [4],Potency [5],Potency [6],outcome [7],Potency [8],Potency [9],outcome [10]
C[Se]CC[C@H](N)C(=O)O,inactive,inactive,inactive,inactive,inactive,inactive,inactive,inactive,inactive,inactive
Oc1ccc(Cl)c2c1CCC2,inactive,inactive,inactive,inactive,inactive,24.8 µM (active),inactive,inactive,inactive,inactive
CCCCCCOC(=O)c1cccnc1,inactive,inactive,inactive,inactive,inactive,inactive,inactive,inactive,inactive,inactive
CCN(CC)C(=O)c1cccnc1,inactive,inactive,inactive,inactive,inactive,inactive,inactive,inactive,inactive,inactive
CO/N=C(\C(=O)N[C@@H]1C(=O)N2C(C(=O)O)=C(COC(C)=O)CS[C@H]12)c1csc(N)n1 (stereo in doubt),inactive,inactive,inactive,inactive,inactive,inactive,inactive,inactive,inactive,inactive
Cc1ncc(C[n+]2csc(CCOP(=O)(O)O)c2C)c(N)n1,inactive,inactive,inactive,inactive,inactive,inactive,inactive,inactive,inactive,inactive
Cc1c(N)nc([C@H](CC(N)=O)NC[C@H](N)C(N)=O)nc1C(=O)N[C@H](C(=O)N[C@H](C)[C@@H](O)[C@H](C)C(=O)N[C@H](C(=O)NCCc1nc(-c2nc(C(=O)NCCCCN=C(N)N)cs2)cs1)[C@@H](C)O)[C@@H](O[C@@H]1O[C@@H](CO)[C@@H](O)[C@H](O)[C@@H]1O[C@H]1O[C@H](CO)[C@@H](O)[C@H](OC(N)=O)[C@@H]1O)c1cnc[nH]1,841 nM (active) and 66.8 nM (active),inactive,inactive,inactive,inactive,inactive,inactive,inactive,inactive,inactive
O=C1C2CC3CC1CC(O)(C3)C2,inactive,inactive,inactive,inactive,inactive,inactive,inactive,inactive,inactive,inactive
C=CC1=C(C(=O)O)N2C(=O)[C@@H](NC(=O)/C(=N/OCC(=O)O)c3csc(N)n3)[C@H]2SC1 (stereo in doubt),inactive,inactive,inactive,inactive,inactive,inactive,inactive,inactive,inactive,inactive
C1CCc2nnnn2CC1,inactive,inactive,inactive,inactive,inactive,inactive,inactive,inactive,inactive,inactive
O=C(O)c1cc(=O)c2c3nc4ccccc4oc-3cc(=O)c2[nH]1,inactive,inactive,inactive,inactive,inactive,21.1 µM (active),inactive,inactive,inactive,inactive
CCOc1cc(CC(=O)N[C@@H](CC(C)C)c2ccccc2N2CCCCC2)ccc1C(=O)O,inactive,inactive,inactive,inactive,inactive,inactive,inactive,inactive,inactive,inactive
Cc1cn([C@H]2C[C@H](O)[C@@H](CO)O2)c(=O)[nH]c1=O,inactive,inactive,inactive,inactive,inactive,inactive,inactive,inactive,inactive,inactive
O=C(O)COc1ccccc1/C=N/NC(=O)c1ccncc1,inactive,inactive,inactive,inactive,inactive,inactive,inactive,inactive,inactive,inactive
CC[C@H]1OC(=O)[C@H](C)C(=O)[C@H](C)[C@@H](O[C@@H]2O[C@H](C)C[C@H](N(C)C)[C@H]2O)[C@](C)(OC)C[C@@H](C)C(=O)[C@H](C)[C@H]2N(CCCCn3cnc(-c4cccnc4)c3)C(=O)O[C@]12C,inactive,inactive,inactive,inactive,inactive,inactive,inactive,inactive,inactive,inactive
O=C(O)CCCC/C=C(\c1ccccc1)c1cccnc1,inactive,inactive,inactive,inactive,inactive,inactive,inactive,inactive,inactive,inactive
CC1=C(/C=C/C(C)=C/C=C/C(C)=C/C=C/C=C(C)/C=C/C=C(C)/C=C/C2=C(C)CCCC2(C)C)C(C)(C)CCC1,inactive,inactive,inactive,inactive,inactive,inactive,inactive,inactive,inactive,inactive
CCc1ncnc2cc(OC)c(OC)cc12,inactive,inactive,inactive,inactive,inactive,inactive,inactive,inactive,inactive,inactive
CN(Cc1ccccc1)Cc1ccccc1,inactive,inactive,inactive,inactive,inactive,inactive,inactive,inactive,inactive,inactive
NC(=O)CC[C@@H]1NC(=O)[C@H](Cc2ccccc2)NC(=O)[C@H](Cc2ccc(O)cc2)NC(=O)[C@@H](N)CSSC[C@@H](C(=O)N2CCC[C@H]2C(=O)N[C@@H](CCCN=C(N)N)C(=O)NCC(N)=O)NC(=O)[C@H](CC(N)=O)NC1=O,inactive,inactive,inactive,inactive,inactive,inactive,inactive,inactive,inactive,inactive

SMILES,Potency [1],Potency [2],Potency [3],Potency [4],Potency [5],Potency [6],outcome [7],Potency [8],Potency [9],outcome [10]
CC/C=C\C/C=C\C/C=C\C/C=C\C/C=C\CCCC(=O)O,inactive,inactive,inactive,inactive,inactive,inactive,inactive,inactive,inactive,inactive
CC(C)NCC1CCc2cc(CO)c([N+](=O)[O-])cc2N1 (stereo not given),inactive,inactive,inactive,inactive,inactive,inactive,inactive,inactive,inactive,inactive
CC(C)C[C@@H](NC(=O)[C@@H](O)[C@H](N)Cc1ccccc1)C(=O)O,inactive,inactive,inactive,inactive,inactive,inactive,inactive,inactive,inactive,inactive
Cc1cccc(C)c1NC(=O)C1CCCCN1C (stereo not given),inactive,inactive,inactive,inactive,inactive,inactive,inactive,inactive,inactive,inactive
COc1ccc([C@@H]2CC(=O)c3c(O)cc(O[C@@H]4O[C@H](CO[C@@H]5O[C@@H](C)[C@H](O)[C@@H](O)[C@H]5O)[C@@H](O)[C@H](O)[C@H]4O)cc3O2)cc1O,inactive,inactive,inactive,inactive,inactive,inactive,inactive,inactive,inactive,inactive
CC(CNC(=O)c1cccnc1)NC(=O)c1cccnc1 (stereo not given),inactive,inactive,inactive,inactive,inactive,inactive,inactive,inactive,inactive,inactive
CCCCCCCCCCCCCCCC(=O)OC[C@H](COP(=O)([O-])OCC[N+](C)(C)C)OC(=O)CCCCCCCCCCCCCCC,inactive,inactive,inactive,inactive,inactive,inactive,inactive,inactive,inactive,inactive
NCC[C@H](O)C(=O)N[C@@H]1C[C@H](N)[C@@H](O[C@H]2O[C@H](CN)CC[C@H]2N)[C@H](O)[C@H]1O[C@H]1O[C@H](CO)[C@@H](O)[C@H](N)[C@H]1O,inactive,inactive,inactive,inactive,inactive,inactive,inactive,inactive,inactive,inactive
CC1(C)CCC(NC(=O)[C@@H](N)CCC(=O)O)CC1,inactive,inactive,inactive,inactive,inactive,inactive,inactive,inactive,inactive,inactive
Nc1nc(NC2CC2)c2ncn([C@@H]3C=C[C@@H](CO)C3)c2n1,inactive,13.3 µM (active),inactive,inactive,inactive,inactive,inactive,inactive,inactive,inactive
CN(C)CCc1c[nH]c2ccc(Cn3cncn3)cc12,inactive,inactive,inactive,inactive,inactive,inactive,inactive,inactive,inactive,inactive
OCl,inactive,inactive,inactive,inactive,inactive,inactive,inactive,inactive,inactive,inactive
O=C1c2ccccc2C(=O)C1c1ccc(F)cc1,inactive,inactive,inactive,inactive,inactive,inactive,inactive,inactive,inactive,inactive
CCCCCCCCCCCC[n+]1ccc2ccccc2c1,26.6 µM (active),inactive,29.8 µM (active),7.5 µM (active),inactive,2.98 µM (active),inactive,inactive,inactive,inactive
CC(C)C[C@H](NC(=O)[C@@H](COC(C)(C)C)NC(=O)[C@H](Cc1ccc(O)cc1)NC(=O)[C@H](CO)NC(=O)[C@H](Cc1c[nH]c2ccccc12)NC(=O)[C@H](Cc1cnc[nH]1)NC(=O)[C@@H]1CCC(=O)N1)C(=O)N[C@@H](CCCN=C(N)N)C(=O)N1CCC[C@H]1C(=O)NNC(N)=O,inactive,inactive,inactive,inactive,inactive,inactive,inactive,inactive,inactive,inactive
C[S+](C)CCC(N)C(=O)O (stereo not given),inactive,inactive,inactive,inactive,inactive,inactive,inactive,inactive,inactive,inactive
NC[C@@H]1CC[C@@H](N)[C@@H](O[C@H]2[C@H](O)[C@@H](O[C@H]3O[C@H](CO)[C@@H](O)[C@H](N)[C@H]3O)[C@H](N)C[C@@H]2N)O1,inactive,inactive,inactive,inactive,inactive,inactive,inactive,inactive,inactive,inactive
CCOC(=O)Cc1ccc(-c2ccccc2)cc1,inactive,inactive,inactive,inactive,inactive,inactive,inactive,inactive,inactive,inactive
C[C@@H]1O[C@@H]1P(=O)(O)O,inactive,inactive,inactive,inactive,inactive,inactive,inactive,inactive,inactive,inactive
